# Test results published in PubChem BioAssay (Tox21).
# Records with an inconclusive call do not appear. Where a call stands in place of a potency, no number is given. Activity calls are given as the source filed them. The call rests on the fitted dose curve; in most records, active means well fitted cell-killing curve with a large enough effect in the repeat runs; inconclusive means weak or mixed curves, or effect the other way; inactive means flat fitted curve, though single readings scatter.
# Test: Caspase-3/7 induction in HepG2 cells by small molecules, qHTS cell viability counter screen (AID 1346981); further: nearly all actives have a fitted effect of over 30% in size
# Settings: CellTiter-Fluor fluorescence, 17 h; series mostly up to 92.4 µM
# Description: U.S. Tox21 Program National Center for Advancing Translational Sciences [NCATS] NIH Chemical Genomics Center [NCGC] U.S. Environmental Protection Agency [EPA] National Institutes of Environmental Health Sciences [NIEHS] National Toxicology Program [NTP] U.S. Food and Drug Administration [FDA] Tox21 Assay Overview: Apoptosis is a process of programmed cell death and plays a central role in the development of multicellular organisms. It is a highly regulated process and induces cell death by activating caspases, which are the members of cysteine aspartic acid-specific protease (caspase) family. Caspases involved in apoptosis are classified by their mechanism of action as initiator caspases (caspase-2, -8, -9 and -10) and executioner caspases (caspase-3, -6, and -7). Inhibition of apoptosis results in number of cancers, autoimmune diseases, inflammatory diseases and viral infection. To identify small molecule compounds that induce apoptosis, a homogeneous, luminescent Caspase-Glo 3/7 assay was used. Wild type HepG2 cells were used to screen Tox21 libraries for identifying caspase-3/7 activity inducers. Also cytotoxicity of the compounds was tested in parallel by measuring the cell viability using CellTiter-Fluor assay system in the same wells.
# Tox21 Assay Protocol Summary: HepG2 cells were dispensed at 2,000 per well in 5uL of culture medium into white solid bottom 1536-well plates (Corning Life Sciences, Corning, NY) using a Multidrop Combi (Thermo Scientific, Waltham, MA) dispenser. The assay plates were incubated at 37 C and 5% CO2 for 5hr, and then 23nL of compounds dissolved in DMSO and positive control were transferred using a Pintool station ([…], San Diego, CA). The assay plates were incubated at 37C and 5% CO2 for 17hr. For cytotoxicity read, after 16hr incubation at 37C, 1uL CellTiter-Fluor reagent (Promega Corporation, Madison, WI) was added to each well of the assay plates using Flying Reagent Dispenser (FRD, Aurora Discovery, San Diego, CA). After 1hr incubation at 37C and 5% CO2, the fluorescence signal was quantified using a ViewLux plate reader (PerkinElmer, Shelton, CT).
SMILES,Potency,"activity change, negative = cytotoxicity"
CC1N=C(N)OC1c1ccccc1 (stereo not given),inactive,
CCOC(=O)Nc1cccc(OC(=O)Nc2ccccc2)c1,inactive,
C=C1C[C@@H]2[C@H](CC[C@]3(C)C(=O)CC[C@@H]23)[C@@]2(C)C=CC(=O)C=C12,inactive,
CCc1ccc(C2CCNCC2)cc1,inactive,
CON(C)C(=O)Nc1ccc(Br)c(Cl)c1,inactive,
O=C(O)C(Br)(Br)Br,inactive,
COC(=O)c1ccccc1CS(=O)(=O)NC(=O)Nc1nc(OC)cc(OC)n1,inactive,
CNC(=O)O/N=C(/CSC)C(C)(C)C,inactive,
CCN(CCO)CCn1c(Cc2ccccc2)nc2c1c(=O)n(C)c(=O)n2C,inactive,
C[N+]1(C)CCCCC1,inactive,
C=C(Cl)CSC(=S)N(CC)CC,inactive,
ClCCCCl,inactive,
CCC1(CC)C(=O)C=CNC1=O,inactive,
O=P(O)(O)CN(CP(=O)(O)O)CP(=O)(O)O,inactive,
COc1cccc(C=O)c1,inactive,
CCOP(=S)(OCC)SCCl,inactive,
CN(C)C1CCCCC1,inactive,
C/C=C/CC#N,inactive,
C=CC(=O)OCCN(C)C,inactive,
ClC(Cl)(Cl)Cl,inactive,

SMILES,Potency,"activity change, negative = cytotoxicity"
CCC(=O)OC1(c2ccccc2)CCN(C)CC1,inactive,
Nc1c(Cl)c(F)nc(OCC(=O)O)c1Cl,inactive,
CNC(=O)Oc1ccccc1C(C)C,inactive,
CCC(C(N)=O)N1CCCC1=O (stereo not given),inactive,
O=C(Cl)C(Cl)(Cl)Cl,inactive,
CC(=O)OCC1=C(C(=O)O)N2C(=O)[C@@H](N)[C@H]2SC1,,-1.33% [at 19 µM] (inactive)
N#CN=C1SCCN1Cc1ccc(Cl)nc1,inactive,
OCC(Cl)CCl (stereo not given),inactive,
O=C/C=C/c1ccco1,inactive,
CCC(=O)c1ccc(Cl)cc1,inactive,
O=CCCl,inactive,
CC[C@@H](CO)NC(=O)[C@@H]1C=C2c3cccc4[nH]cc(c34)C[C@H]2N(C)C1,inactive,
CCCOC(=O)c1cncn1C(C)c1ccccc1 (stereo not given),inactive,
CCN(CC)C1CCCCC1,inactive,
CCOc1cc(OP(=S)(OC)OC)nc(CC)n1,inactive,
O=C1CC(=O)NC(=O)N1,inactive,
Oc1ccc(Cc2ccc(O)cc2)cc1,inactive,
CCN1CCCC1CNC(=O)C(O)(c1ccccc1)c1ccccc1 (stereo not given),inactive,
CCCCCCCC(=O)Cl,inactive,
C/C(=N\NC(=O)Nc1cc(F)cc(F)c1)c1ncccc1C(=O)O,inactive,
